Test [1] has as its system MCC-13. Kind of test: qHTS assay to identify novel small-molecules to repurpose for Merkel cell carcinoma treatment (AID 1296009). Also: nearly all actives have a fitted effect of over 60% in size. The conditions noted are these: MCC and control cell lines, CellTiter-Glo viability, 72 h; series mostly up to 46 µM. An outline of the steps: (§1)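 Cell viability measured by CellTiter-Glo following 72 hr compound treatment at 37 degree celsius, with NPC and MIPE libraries tested in 8- and 11-point concentration series.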
A general note: qHTS replaces the single test concentration by a dilution series.

Test [2] relates to MCC-26. The test is described as above. The conditions noted are these: MCC and control cell lines, CellTiter-Glo viability, 72 h; series mostly up to 46 µM. In outline:
as §1
In general terms: ATP-based viability assays read luminescence as a measure of living cells.

Test [3] deals with MKL-1. Described as above. The conditions noted are these: MCC and control cell lines, CellTiter-Glo viability, 72 h; series mostly up to 46 µM. In outline: as §1
The test system of test [4] is MKL-2. Described as above. The settings on record: MCC and control cell lines, CellTiter-Glo viability, 72 h; series mostly up to 46 µM. An outline of the steps: as §1
In test [5] the test system is UISO. Described as above. The settings on record: MCC and control cell lines, CellTiter-Glo viability, 72 h; series mostly up to 46 µM. In outline: as §1
Test [6] deals with WaGa. The description is as above. The conditions noted are these: MCC and control cell lines, CellTiter-Glo viability, 72 h; series mostly up to 46 µM. An outline of the steps: as §1
The test system of test [7] is C33A. Kind of test: Primary qHTS to identify gynecologic anti-cancer compounds using libraries of approved drugs and bioactive compounds (AID 1345084). Also: nearly all actives have a fitted effect of over 55% in size. The conditions noted are these: Gynecologic cancer cell panel viability, ATPlite luminescence, 48 h; series mostly up to 57.5 µM. In outline: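 In this quantitative HTS, cell killing is estimated from loss of ATP-dependent luciferase light. Cells see five compound concentrations over a 48 h exposure.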

In test [8] the test system is NIH3T3. Kind of test: qHTS assay to identify novel small-molecules to repurpose for Merkel cell carcinoma treatment (AID 1296009). Also: nearly all actives have a fitted effect of over 60% in size. The settings on record: MCC and control cell lines, CellTiter-Glo viability, 72 h; at 44.8 µM (top of the series) unless noted. An outline of the steps:
as §1

In test [9] the test system is HEK293T. The test is described as above. The conditions noted are these: MCC and control cell lines, CellTiter-Glo viability, 72 h; at 44.8 µM (top of the series). In outline: as §1

Results filed as inconclusive are left out. Activity calls are given as the source filed them. Calls follow the shape of the dose curve; as a rule, active = well fitted curve in the direction sought with a large enough effect; inconclusive = small, poorly fitted or top-dose-only effect, or another doubt; inactive = no such curve, though single readings can be large; an effect the other way counts as inactive or inconclusive.
Potency is read from the fitted curve at half-maximal effect.

As to `C[N+](C)(C)CCOC(=O)C(O)(c1ccccc1)c1ccccc1`, the Potency result in test [1], in [2], in test [3], in [4], in test [5] and in [6] was “inactive” in each case. Moreover, the Potency entry in test [7] is “inactive”.

With `COCC(=O)N(c1c(C)cccc1C)C(C)C(=O)OC` (stereo unspecified), the Potency result in [1], in [2], in [3], in test [4], in [5] and in [6] was “inactive” throughout. Moreover, the Potency result in [7] is “inactive”. In addition, the call in test [8] was inactive.

Regarding `CCC1(c2ccccc2)CCC(=O)NC1=O` (stereo unspecified), the Potency entry in test [1], in test [2], in test [3], in test [4], in test [5] and in test [6] was “inactive” each time. Besides, the Potency result in test [7] was “inactive”.

Consider `Cc1c(Cl)c(=O)oc2cc(OP(=O)(OCCCl)OCCCl)ccc12`, for which the Potency entry in test [1], in [2], in [3], in [4], in [5] and in test [6] was “inactive” throughout. In addition, the Potency result in [7] is “inactive”.

As for `COc1cc(N)c(Cl)cc1C(=O)NC1CN2CCC1CC2` (stereo unspecified), the Potency entry in test [1], in test [2], in test [3], in test [4], in [5] and in test [6] was “inactive” each time. Besides, the Potency result in [7] was “inactive”. Besides, the call in test [8] was inactive.

On to `CCNc1nc(Cl)nc(NCC)n1`, for which the Potency entry in test [1], in [2], in test [3], in test [4], in [5] and in test [6] was “inactive” in each case. Besides, the Potency entry in test [7] was “inactive”.

As for `CNC(C)Cc1ccccc1OC` (stereo unspecified), the Potency entry in test [1], in test [2], in test [3], in [4], in [5] and in [6] was “inactive” in each case. The Potency entry in test [7] was “inactive”.

For `CCCOC(=O)Cc1ccc(OCC(=O)N(CC)CC)c(OC)c1`, the Potency result in test [1], in [2], in test [3], in [4], in test [5] and in test [6] was “inactive” in each case. Besides, the Potency result in [7] is “inactive”.

As to `CCS(=O)(=O)C(C)(C)S(=O)(=O)CC`, the Potency result in [1], in test [2], in test [3], in test [4], in test [5] and in test [6] was “inactive” each time. The Potency result in [7] is “inactive”.

With `CN1[C@@H]2CC[C@H]1CC(OC(=O)c1cc(Cl)cc(Cl)c1)C2` (stereo partly specified), the Potency entry in test [1], in [2], in test [3], in test [4], in [5] and in [6] was “inactive” throughout. In test [7], the Potency entry was “inactive”.

Take `C[C@@H]1CN(C2CCC(C#N)(c3ccc(F)cc3)CC2)CC[C@]1(C(=O)O)c1ccccc1` (stereo partly specified): the Potency entry in [1], in test [2], in [3], in test [4], in test [5] and in test [6] was “inactive” in each case. Further, the Potency result in test [7] was “inactive”. Also, the molecule was classed as inactive in test [8].

Consider `CN(C)CCc1c[nH]c2ccccc12`, for which the Potency entry in test [1], in test [2], in [3], in [4], in test [5] and in test [6] was “inactive” in each case. For the same molecule, in [7], the Potency entry was “inactive”.

As to `Oc1c(Br)cc(Br)cc1Br`, the Potency entry in [1], in test [2], in test [3], in test [4], in [5] and in test [6] was “inactive” each time. In addition, the Potency result in test [7] is “inactive”.

Turning to `COc1cc(CC(C)N)cc2c1OCO2` (stereo unspecified), the Potency result in [1], in [2], in test [3], in test [4], in [5] and in test [6] was “inactive” each time. Moreover, the Potency entry in test [7] was “inactive”.

For the molecule `COP(=S)(OC)Oc1ccc(Sc2ccc(OP(=S)(OC)OC)cc2)cc1`, the Potency entry in test [1], in [2], in [3], in test [4], in test [5] and in test [6] was “inactive” each time. The Potency entry in test [7] is “inactive”. Also, the call in test [8] was inactive.

Turning to `Nc1ccccc1C(=O)OCC(O)CO` (stereo unspecified), the result in test [9] was inactive. For the same molecule, the Potency entry in test [1], in test [2], in [3], in [4], in [5] and in test [6] was “inactive” throughout. Also, the Potency entry in test [7] was “inactive”.

Turning to `Cc1ccc([N+](=O)[O-])[c]2c1[O][Hg]2`, the Potency in [1] was 2110 nM (active); in [2], 1880 nM (active); in test [3], 133 nM (active); in test [4], 42.2 nM (active); in test [5], 335 nM (active); in [6], 335 nM (active). The Potency in test [7] was 4470 nM (active).

Regarding `CCOC(=O)c1ncn2c1CN(C)C(=O)c1c(I)cccc1-2`, the Potency entry in test [1], in [2], in test [3], in test [4], in test [5] and in test [6] was “inactive” throughout. Besides, the Potency entry in [7] is “inactive”.

With `OC(c1ccccc1)(c1ccccc1)C1CCNCC1`, the Potency entry in test [1], in test [2], in test [3], in test [4], in test [5] and in [6] was “inactive” each time. Also, the Potency result in [7] was “inactive”.

In the case of `CC(C)C(Br)C(=O)NC(N)=O` (stereo unspecified), the Potency entry in test [1], in test [2], in [3], in [4], in test [5] and in [6] was “inactive” in each case. The Potency result in test [7] is “inactive”.

Regarding `CC1Sc2c(C(=O)O)c(=O)c3cc(F)c(N4CCNCC4)cc3n21` (stereo unspecified), the Potency result in [1], in [2], in [3], in [4], in test [5] and in test [7] was “inactive” throughout. The molecule was called inactive in [8].

For `CCOC(C(=O)OCCN(C)C)(c1ccccc1)c1ccccc1`, the Potency result in test [1], in test [2], in test [3], in test [4], in [5] and in test [6] was “inactive” each time. In test [7], the Potency result is “inactive”.

`O=C(CBr)Nc1ccc(Cl)cc1C(=O)c1ccccc1F`: the Potency result in [1], in [2], in [3], in [4], in test [5] and in test [6] was “inactive” each time. Also, in test [7], the Potency entry is “inactive”. In [8], the molecule was classed as inactive.

`Cc1nc2ccccc2c(=O)n1-c1ccccc1Cl`: the Potency result in test [1], in test [2], in test [3], in test [4], in test [5] and in test [6] was “inactive” each time. For the same molecule, in [7], the Potency entry is “inactive”.

In the case of `O=C(N[C@H]1N=C(c2ccccc2F)c2cccc3c2N(CC3)C1=O)c1cc2ccccc2[nH]1`, the Potency entry in [1], in test [2], in [3], in [4], in [5] and in [6] was “inactive” throughout.

Consider `CCC1(c2cccc(O)c2)CCCCN(C)C1` (stereo unspecified), for which the Potency entry in test [1], in [2], in test [3], in test [4], in [5] and in test [6] was “inactive” throughout. Besides, in [7], the Potency result was “inactive”.

As for `CC(Cc1ccccc1)NCc1ccccc1Cl` (stereo unspecified), the Potency entry in [1], in [2], in [3], in test [4], in [5] and in test [6] was “inactive” throughout. In test [7], the Potency result is “inactive”.

For `CC(Cc1ccc2c(c1)OCO2)NO` (stereo unspecified), the Potency entry in test [1], in test [2], in test [3], in test [4], in test [5] and in test [6] was “inactive” each time. Moreover, the Potency result in test [7] was “inactive”.

`Sc1ccccc1Cl`: the Potency entry in [1], in test [2], in test [3], in [4], in test [5] and in test [6] was “inactive” throughout. Further, the Potency entry in [7] is “inactive”.

Consider `O=C1CN2CCOC2(c2ccccc2Cl)c2cc(Cl)ccc2N1` (stereo unspecified), for which the Potency result in test [1], in test [2], in [3], in test [4], in [5] and in test [6] was “inactive” throughout. Moreover, the Potency result in test [7] was “inactive”. Also, the molecule was classed as inactive in [8].

For the origin of these results see PubChem BioAssay (NCATS).
